Consider 21 compounds from PubChem BioAssay (NCI).

A short description of test [1]: NCI Yeast Anticancer Drug Screen. Data for the rad50 strain (AID 155).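 Note: 0% = growth of vehicle-only cultures of the same strain.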 The following applies: S. cerevisiae rad50 strain growth inhibition, hits give high values; at 50.0 µM unless noted. Summed up:
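Genetically altered yeast (DNA repair pathway); compound treatment; growth inhibition vs vehicle ctrl.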

Test [2] can be described thus: NCI Yeast Anticancer Drug Screen. Data for the mec2-1 strain (AID 157). To be noted: S. cerevisiae mec2-1 strain, hits give high values; at 50.0 µM unless noted. Summed up: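 Growth inhibition is read against vehicle-treated controls after compound exposure of the mec2-1 yeast strain, which is defective in DNA damage repair or cell cycle control.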
Test [3] is described as follows: NCI Yeast Anticancer Drug Screen. Data for the sgs1 mgt1 strain (AID 161).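 Note: 0% = growth of cultures given vehicle only.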 To be noted: S. cerevisiae sgs1 mgt1 strain, hits give high values; at 50.0 µM unless noted. In a few lines: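 Percent growth inhibition was derived by comparing compound-exposed mutant yeast with vehicle-exposed cultures. The strain carries alterations in DNA damage repair.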
The nature of test [4]: NCI Yeast Anticancer Drug Screen. Data for the cln2 rad14 strain (AID 165).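 Note: 0% = growth equal to vehicle treated cultures.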 The following applies: S. cerevisiae cln2 rad14 strain, hits give high values; at 50.0 µM unless noted. Summed up: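 Growth inhibition, relative to vehicle-treated controls, is the read-out. The test organism is a yeast strain with defined genetic alterations, cln2 rad14.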
Test [5] in a line: NCI Yeast Anticancer Drug Screen. Data for the bub3 strain (AID 167). The following applies: S. cerevisiae bub3 mutant strain, hits give high values; at 50.0 µM unless noted. In a few lines:
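Yeast carrying a defined mutation is treated with each compound, and growth is compared with that of vehicle-exposed cells to give inhibition.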

The nature of test [6]: NCI Yeast Anticancer Drug Screen. Data for the mlh1 rad18 strain (AID 175). To be noted: S. cerevisiae mlh1 rad18 strain growth inhibition, hits give high values; at 50.0 µM unless noted. In a few lines: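 Cells of a genetically altered yeast strain, deficient in DNA damage repair, were treated with compound. Their growth was then compared with that of vehicle-treated cultures to give inhibition.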

Each structure is given as a SMILES string. This is part of a sample that, as a whole, favours compounds with a hit. Of some 79,000 tested, about 15% had one in any assay. A number with no mark means an inactive call. Active and inactive are the calls of the source. Cut-off read from the data, not from the text of the source: active = growth inhibition above about 70%; inactive = the rest.

In the case of `C=CCCC(CCC=C)(C(=O)O)C(=O)O`, the growth inhibition is -7.1% in test [1]; -9.7% in test [2]; -16.7% in test [3]; 6.65% in test [4]; -20.9% in test [5]; -36.8% in test [6].
For `O=C(O)C(Cc1cccs1)C(=O)O`, the growth inhibition in test [1] is -12.8%; in test [2] it was 0.6%; in test [3], -15.2%; in test [4] it was 41.5%; in test [5], -18.6%; in test [6], -4.25%.
For `N#Cc1ccc(CC(=O)c2ccccc2)cc1`, the growth inhibition in test [1] was -6.05%; in test [2], 12.8%; in test [3], 0.45%; in test [4], -27.4%; in test [5] it was -0.75%; in test [6] it was 3.15%.
In the case of `OC1(c2cccc(C(F)(F)F)c2)CCN(C2CC2c2ccccc2)CC1` (stereo unspecified), the growth inhibition in test [1] was 87.2% (active); in test [2], 77.7% (active); in test [3] it was 90.8% (active); in test [4], 85.1% (active); in test [5], 84.3% (active); in test [6] it was 81.5% (active).
In the case of `Cc1c(C)c(C)c(CCc2c(C)c(C)c(C)c(C)c2C)c(C)c1C`, the growth inhibition in test [1] is -16.8%; in test [2], -1.25%; in test [3], -0.9%; in test [4] it was -16.5%; in test [5] it was -4.15%; in test [6] it was -12.3%.
For `N#CC(C(=O)NN)C1CCCCC1` (stereo unspecified), the growth inhibition in test [1] was -0.85%; in test [2], -22%; in test [3], -2.95%; in test [4], -0.1%; in test [5] it was -33.8%; in test [6], -11.7%.
As to `NC(=O)C1(N2CCCCC2)CCNCC1`, the growth inhibition in test [1] was 7.85%; in test [2], -16.5%; in test [3], -8.2%; in test [4], 6.9%; in test [5], -5.45%; in test [6] it was 3.95%.
Take `Cc1ccc(C(C)C)c(Oc2cc(C)ccc2C(C)C)c1`: the growth inhibition in test [1] was -17.9%; in test [2] it was 7.1%; in test [3], -6.8%; in test [4] it was -37.8%; in test [5], -17.5%; in test [6], -19.8%.
As for `COc1ccc(C(N2CCNCC2)N2CCNCC2)cc1`, the growth inhibition in test [1] is 13.7%; in test [2], 6.3%; in test [3], 19.6%; in test [4], -30.1%; in test [5], -3.5%; in test [6], 48.3%.
`Cc1ccccc1-c1nc2c(N)nc(N)nc2nc1N`: the growth inhibition in test [1] was -4.2%; in test [2], -12.8%; in test [3], -23.6%; in test [4], -18.9%; in test [5], -36.9%; in test [6], -62%.
Consider `O=C(O)COc1ccc(C2CCc3ccccc32)cc1` (stereo unspecified), for which the growth inhibition was 19.7% in test [1]; 7.3% in test [2]; -3.85% in test [3]; 16% in test [4]; 8.25% in test [5]; 0.7% in test [6].
For `c1c[nH]c(CN2CCOCC2)n1`, the growth inhibition was -32% in test [1]; -28.9% in test [2]; -43.4% in test [3]; 2.5% in test [4]; -38.9% in test [5]; -5.15% in test [6].
Take `O=C(Nc1cc(Cl)c(Cl)cc1Cl)C(=O)C(C(=O)c1ccccc1)C1OC(=O)c2ccccc21` (stereo unspecified): the growth inhibition in test [1] is -18.6%; in test [2] it was -34.8%; in test [3] it was -25.1%; in test [4], -0.5%; in test [5], -10.2%; in test [6], -10.3%.
As to `C[N+]1(Cc2csc(-c3ccc(Cl)cc3)n2)CCCC1`, the growth inhibition is -12.5% in test [1]; -23.1% in test [2]; 4.55% in test [3]; 9.75% in test [4]; -5.7% in test [5]; -11.7% in test [6].
Take `NC(=O)c1ccccc1OC(=O)Nc1ccc(F)c([N+](=O)[O-])c1`: the growth inhibition in test [1] is 3.75%; in test [2] it was 26.6%; in test [3], 12.4%; in test [4], -1.95%; in test [5] it was 20.7%; in test [6], 12.1%.
For `Cc1cccc(C)c1I`, the growth inhibition is -35% in test [1]; -8.55% in test [2]; -67.2% in test [3]; -25.9% in test [4]; -46.5% in test [5]; -50.1% in test [6].
For `COC(=O)C(=O)C1CCCC(C)(c2ccccc2)C1` (stereo unspecified), the growth inhibition is -0.1% in test [1]; 2.05% in test [2]; -5.05% in test [3]; 0.2% in test [4]; 1.7% in test [5]; -4.7% in test [6].
With `CCc1nnc2c(C)c(C)nc(C)n12`, the growth inhibition in test [1] was 21.2%; in test [2], 1.55%; in test [3] it was -16%; in test [4], -16.1%; in test [5], 17.2%; in test [6] it was 1.6%.
For `Oc1cccc2c1CCCC2`, the growth inhibition in test [1] is -1.25%; in test [2] it was -12.2%; in test [3], -37%; in test [4], -16.4%; in test [5], -1.85%; in test [6], -3.9%.
Consider `CN(C)c1cccc2ccccc12`, for which the growth inhibition in test [1] is -1.25%; in test [2], 9.1%; in test [3], 20.7%; in test [4], -24.3%; in test [5], 6%; in test [6] it was 18.9%.
On to `C[N+]1(C)CCc2cc(O)c(O)cc2C1Cc1ccc(O)c(O)c1` (stereo unspecified), for which the growth inhibition in test [1] was -4.35%; in test [2], 24.6%; in test [3], -29.6%; in test [4], 23.4%; in test [5], -36.8%; in test [6], 10.1%.
